Rows were chosen to be rich in hits. Some 10% of all compounds tested hit in one or more screens of this group.
NIH3T3 tox: cytotoxic compounds in NIH 3T3 cells; hit rate 4.3% among 94,000; Potency, µM (titrated, usually from 96.7 µM), usual class: inhibitors; NIH 3T3 viability, CellTiter-Glo ATP luminescence, 48-72 h; further: nearly all actives have a fitted effect of over 55% in size
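Cells were seeded at 400 per well, treated with pin-transferred compound, and kept 48 or 72 hr at 37 °C before CellTiter-Glo addition and luminescence imaging of cellular ATP.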
NPR1 antag: blocks ANP-stimulated signaling of human Npr1 receptor; HEK293 hNpr1 GloSensor cGMP, ANP-stimulated luminescence; Potency, µM (doses to about 46.3 µM), most hits filed as inhibitors; hit rate 1.6% among 76,000; AID 1347048; calls by dose curve; further: nearly all actives have a fitted effect of over 60% in size
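HEK293 cells stably expressing human Npr1 and cGMP GloSensor pGS-40F, loaded 2 h with 2% GloSensor reagent, given compound 30 min at room temperature. Luminescence read before and 20 min after 0.1 nM hNppA.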
Luciferase inh: blocks purified firefly luciferase enzyme activity; P08659; purified P. pyralis luciferase, luminescence, biochemical; Potency, µM (series often up to 115 µM), usual class: inhibitors; hit rate 2.5% among 76,000; AID 1347043; further: nearly all actives have a fitted effect of over 65% in size
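Luminescence read by CCD imaging after purified firefly luciferase (10nM final) was added to substrate buffer holding 10uM D-luciferin and 10uM ATP, pH 7.5, pre-dosed with compound.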
HEK cytotox: cytotoxic compounds in HEK 293 cells; HEK 293 viability, ATP luminescence (CellTiter-Glo), 48-72 h; Potency, µM (series often up to 115 µM), actives largely listed as inhibitors; hit rate 6.6% among 94,000; AID 1345083; further: nearly all actives have a fitted effect of over 60% in size
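HEK 293 seeded at 250 cells/well receive compound via pintool. After 48 or 72 hr at 37 degree Celsius, 5% CO2 and 95% humidity, CellTiter-Glo is dispensed and luminescence read following 10 min at room temperature.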
GPT2 inh: inhibitors of human GPT2 alanine aminotransferase; Recombinant GPT2, coupled pyruvate oxidase/HRP Amplex Red fluorescence; Potency, µM (top dose mostly 57.7 µM), most hits filed as inhibitors; hit rate 0.25% among 100,000; AID 1671188; further: nearly all actives have a fitted effect of over 60% in size
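GPT2 10ng/uL, a-KG 250uM, L-Ala 2mM, HEPES pH7.5 + 0.0001% Tween; 30 min RT. Then Amplex mix (PO/HRP/ThPP), 30 min RT dark, fluorescence. AOA 50uM used as positive control.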
A number is an active result; i = inactive; ? = inconclusive; nt = no result given. Unless noted, the call rests on the fitted dose curve; in most records, active means well fitted curve in the direction sought with a large enough effect; inconclusive means small, poorly fitted or top-dose-only effect, or another doubt; inactive means no such curve, though single readings can be large; an effect the other way counts as inactive or inconclusive.

SMILES | NIH3T3 tox | NPR1 antag | Luciferase inh | HEK cytotox | GPT2 inh
CCc1ccccc1NC(=O)Nc1cccc(-c2ccc(N3CCOCC3)nn2)c1 | ? | i | 1µM | ? | i
O=C(NC1CCN(c2ccc3nnc(C4CC4)n3n2)C1)C1CCCC1 (centres undefined) | i | nt | nt | i | nt
CCOC(=O)CN1C(=O)CCN(C(=O)c2ccccc2OCC)CC(OC)c2ccccc21 (centres undefined) | ? | nt | nt | i | i
O=C(Cc1ccc(N(Cc2ccc(F)cc2)C(=O)c2ccco2)cc1)Nc1ccc(F)cc1 | 31.6µM | i | i | ? | i
O=C(c1ccco1)N1CCC(Oc2ccccc2-c2nc(-c3ccccc3)no2)C1 (centres undefined) | ? | i | i | ? | i
CC1=C[C@@H](CNS(=O)(=O)c2ccccc2)[C@H](C(C)C)C[C@H]1CC(=O)O | ? | i | i | i | i
CC(C)c1ccc(CN2CC(CNC(=O)c3cnn(C)c3)C3(C2)CN(c2ccccc2)C3)cc1 (centres undefined) | ? | i | i | 79µM | i
O=C1CCN(S(=O)(=O)c2ccccc2)CCCN(C(=O)CCc2c[nH]c3ccccc23)CCN1 | i | i | i | ? | i
COc1ncccc1-c1cc(-c2ccncc2)c2cncn2c1 | 28µM | i | i | ? | i
O=C(NCc1cccc(C(F)(F)F)c1)c1nc2sccn2c1-c1ccc(C(F)(F)F)cc1 | ? | nt | nt | 40µM | i
Cc1ccc(-c2cc(C(=O)NCc3ccc(F)cc3)c3cnn(C)c3n2)cc1 | ? | nt | nt | ? | i
O=C(NCCc1ccccn1)C1CCN(Cc2ccccc2-c2cccnc2)CC1 | i | nt | nt | i | i
COc1ccc(S(=O)(=O)NC[C@@H]2C=C(C)[C@H](CC(=O)NCc3ccc(C#N)cc3)C[C@H]2C(C)C)cc1 | 25µM | i | i | ? | i
CN1CCCCCC(O)c2cc(C(=O)NC3CCN(Cc4ccccc4)CC3)ccc21 (centres undefined) | ? | ? | i | 11.2µM | i
Cc1nn(C)c(C)c1S(=O)(=O)NCCc1ncc(C)n1Cc1ccc(F)cc1 | i | i | i | i | i
COc1ccc(S(=O)(=O)Nc2ccc3n(c2=O)C[C@H]2C[C@@H]3CN(C(=O)Nc3cc(OC)cc(OC)c3)C2)cc1 | 50µM | i | i | i | i
COCCn1c(=O)c2c(n1Cc1ccccc1)CN(C(=O)COc1ccccc1)CC2 | 22µM | i | i | i | i
Cc1ccc(-c2cccc(CN3CCCC(NC(=O)c4ccccc4C)C3)c2)cc1Cl (centres undefined) | ? | nt | nt | ? | i
CC(C)N1C[C@@H]2C[C@H]1C(=O)N(Cc1ccccc1)c1ccccc1O2 | 50.1µM | i | i | ? | i
CSc1ccc(NC(=O)c2cc(-c3ccc[nH]3)n[nH]2)cc1 | i | i | 4.5µM | i | i
COCC(=O)N1CCC(=O)N(CCC#N)C[C@H]2CN(C)c3ccccc3[C@@H]21 | i | nt | nt | ? | i
Clc1ccc(-c2cnc3n[nH]c(-c4ccccc4)c3n2)cc1 | 28µM | i | i | 79µM | i
Cc1ccc(-c2cc(N3CCC(CNC(=O)c4cccc(N(C)C)c4)CC3)n[nH]2)cc1 | ? | i | ? | ? | i
c1cc(-c2ccnc3nc(CCC4CCCC4)nn23)ccn1 | 35µM | i | i | i | i
O=C(CCn1ccn2nc3c(c2c1=O)CCCC3)N1CCN(c2ccc(F)cc2)CC1 | ? | i | i | ? | i
FC(F)Oc1cccc(CNC2CCC3(CCNCC3)CC2)c1 | ? | i | i | 50µM | i
O=C1Cc2c(-c3ccccc3Cl)n[nH]c2CN1Cc1ccccn1 | 79µM | i | i | i | i
CN1c2cccnc2CN(Cc2ccc(Cl)cc2)CC[C@H]1CO | i | i | i | ? | i
